# Hit rate of the full screen: of about 340,000 compounds, about 1,000 (0.29%) were called active. The list is a sample of the results. Results with a measured potency or affinity are listed apart. Unmarked numbers belong to inactive results. Cut-off read from the data, not from the text of the source: inconclusive = inhibition above about 27% without an active follow-up result; inactive = below that.
# Assay: H1N1 influenza NS1A inhibitors, functional cell based assay (AID 504329)
# Conditions: percent inhibition, at 12.5 µM, hits give high values
row,SMILES,inhibition [%]
1,COc1ccc([C@H]2CC(=O)C=C(c3ccc(O)cc3)C2)cc1OC,-4.89
2,CN(C)c1ccc(/C=N/N2C(=O)c3ccccc3C2=O)cc1,-9.49
3,CN(C)c1ccc(C(=O)NN2C(=O)c3ccccc3C2=O)cc1,-1.57
4,CCc1ccc(-c2cc(C)no2)cc1S(=O)(=O)Nc1cc(C)on1,1.29
5,Cc1ccccc1-c1nc(CS(=O)CC(=O)NCCN2CCOCC2)c(C)o1 (centres undefined),-1.58
6,CC(C)(C)C1=CC(O)(c2ccccc2)C=C(C(C)(C)C)C1=O,-2.37
7,Nc1ccccc1N=Nc1ccccc1N,18.4
8,COc1cccc(NC(=O)COC(=O)c2ccco2)c1,7.2
9,CCOc1cccc(CNCCCSc2ncccn2)c1,1.33
10,O=C(O)c1cccc2cccc(-c3c4ccc(=O)c(O)c-4oc4c(O)c(O)ccc34)c12,13
11,O=C1c2ccccc2C(=O)c2c1ccc(O)c2O,17.2
12,Cc1ccc(OCCNC(=O)C2CC(=O)N(Cc3ccccc3)C2)cc1 (centres undefined),4.88
13,CC1CCN(S(=O)(=O)c2ccccc2[N+](=O)[O-])CC1,16.9
14,CC1CCN(CC(O)COc2ccc(-c3ccccc3)cc2)CC1 (centres undefined),19.9
15,CN1CCN(c2ccc(N)c(N3CCN(C)CC3)c2)CC1,17.9
16,Cc1nn(-c2cc(N3CCCCC3)ccc2N)c(=O)c2ccccc12,2.92
17,O=C(C[C@@H]1C/C=C\C[C@@H](Cc2ccc(F)cc2)C(=O)OCCNC1=O)NCCO,0.47
18,O=C1Nc2ccc(Br)cc2C12OCCO2,-14.6
19,CCOc1ccc(C(=O)NCc2ccc3c(c2)OCO3)cc1OCC,-1.8
20,O=C(COC(=O)c1ccc[nH]c1=O)NC1CCCCCCC1,-1.92

row,SMILES,inhibition [%]
1,N#CC(c1cccc(Cl)c1)c1ccc2c(C(F)(F)F)cc(C(F)(F)F)nc2n1 (centres undefined),20.9
2,Cc1ccc(/C=N/Nc2ccc3c(C(F)(F)F)cc(C(F)(F)F)nc3n2)cc1,-11.1
3,N#CC(c1ccc(Cl)cc1)c1ccc2c(C(F)(F)F)cc(C(F)(F)F)nc2n1 (centres undefined),21.3
4,FC(F)(F)c1cc(C(F)(F)F)c2ccc(Oc3ccccc3)nc2n1,-1.17
5,O=C(C1=C[C@H](c2ccc3c(c2)OCO3)C[C@H](OCCCCO)O1)N1CCOCC1,-1.7
6,O=C(c1cc2cc(F)ccc2[nH]1)N1CCCC(Nc2ccc(F)cc2)C1 (centres undefined),9.28
7,CC(C)c1ccc(S(=O)(=O)/N=C2\C=C(NS(=O)(=O)c3ccccc3)C(=O)c3ccccc32)cc1,14.3
8,CCc1ccc(S(=O)(=O)/N=C2\C=C(NS(=O)(=O)c3ccccc3)C(=O)c3ccccc32)cc1,11.2
9,CCc1ccc(S(=O)(=O)/N=C2\C=C(Nc3ccc(C(=O)O)cc3)C(=O)c3ccccc32)cc1,25.1
10,CC(C)(C)c1ccc(S(=O)(=O)/N=C2\C=C(NS(=O)(=O)c3ccccc3)C(=O)c3ccccc32)cc1,11.3
11,Cc1ccc(S(=O)(=O)Nc2c(NC3CCCCC3)c3ccccc3oc2=O)c(C)c1,0.02
12,Cc1ccn(CCC(=O)N2CCCC(CCC(=O)N3CCN(c4ccccn4)CC3)C2)n1 (centres undefined),-2.86
13,Cc1cc(C)c(NC(=O)CNC(=O)COC(=O)CNC(=O)c2ccc(Cl)cc2Cl)c(C)c1,-0.98
14,CCOC(=O)N1CCC(NS(=O)(=O)c2cc(Br)cc3c2N(C(=O)CC)CC3)CC1,7.36
15,Cc1cccc(C)c1Nc1c(-c2ccccn2)nc2ccccn12,29.7
16,Cc1ccn2c(Nc3ccccc3)c(-c3ccccn3)nc2c1,-0.92
17,Cc1ccc(Nc2c(-c3ccccn3)nc3cc(C)ccn23)cc1,53
18,Cc1ccccc1Nc1c(-c2ccccn2)nc2c(C)cccn12,-0.06
19,CCOC(=O)CN(C(=O)c1snc(C(N)=O)c1N)C(C(=O)NC1CCCCC1)c1ccc(F)cc1 (centres undefined),1.16
20,COc1ccc(C(=O)N/C(=C\c2cn(C)c3ccccc23)C(=O)NCCCn2ccnc2)cc1OC,4.02

row,SMILES,inhibition [%]
1,O=C(NCCc1ccc(Cl)cc1)C(=O)c1c[nH]c2ccccc12,-31.4
2,O=C(Nc1ccc(N2CCOCC2)cc1)C1CCCCN1S(=O)(=O)c1ccccc1 (centres undefined),-25.6
3,c1cc(CNCCN2CCNCC2)ccn1,-2.65
4,c1ccc(CN2CCNCC2)nc1,2.99
5,CN(CCCNC(=O)CCC(=O)N1CCOc2ccc(Cl)cc21)Cc1ccccc1,3.8
6,O=C(CN1C(=O)NC2(CCc3ccccc32)C1=O)c1cccs1 (centres undefined),-5.04
7,CCc1ccc2[nH]c3nc(N/N=C/c4ccc(O)cc4O)nnc3c2c1,1.89
8,COc1ccccc1/C=N/Nc1nc(C)cc(C)n1,-18.3
9,COc1ccc(/C=N/Nc2nnc(Cc3ccc(OC)c(OC)c3)c(=O)[nH]2)cc1OC,-2.26
10,COc1ccc(CCN=Cc2ccccc2O)cc1OC,-18.6
11,COc1ccc(/C=N/Nc2nnc(Cc3ccc(OC)c(OC)c3)c(=O)[nH]2)cc1,12.1
12,COc1ccc(Cc2nnc(SC)[nH]c2=O)cc1OC,-0.91
13,COc1ccc(Cc2nccc3cc(OC)c(OC)cc23)cc1OC,0.89
14,COc1ccc(Cc2nc3ccccc3n2CC(=O)N/N=C/c2ccc(C)cc2O)cc1OC,1.09
15,COc1ccc(NC2c3ccccc3C(=O)N2c2ccccn2)cc1Cl (centres undefined),25
16,Cn1c(=O)c(=O)n(C)c2cc(S(=O)(=O)NCc3ccc(Cl)cc3)ccc21,-12
17,O=C(CSc1ccccc1)NNC(=O)c1ccncc1,-1.89
18,CC(C)CC(=O)Nc1nnc(S(=O)(=O)Nc2ccccc2)s1,0.61
19,CCCCn1c(=O)[nH]c(=O)c2c1nc(-c1ccccc1OC(F)F)n2C,-2.54

# — PubChem BioAssay AID504329 (Southern Research Specialized Biocontainment Screening …, 2011)
